Compound activity from PubChem.
TrxR1 substrate: substrates of rat thioredoxin reductase 1; O89049; actives 0.01% (n = 390,000); purified TrxR1 substrate turnover, NADPH consumption readout; Potency, µM (titrated, usually from 114 µM), inactives show at the highest dose activity change, negative = substrate turnover; note: % is set by controls: 0 for no effect and ±100 for the full control effect; nearly all actives have a fitted effect of over 50% in size
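Rat TrxR1, dispensed at 90 nM, was prereduced with 400 uM NADPH (final) for 5 min at ~22 deg C, then incubated with compound 15 min before 400 uM selenite. A first-read NADPH fluorescence drop versus no-compound background flagged substrates.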
VDR inh: vitamin D3 receptor (human) inhibition; P11473; VDR-SRC2-3 peptide fluorescence polarization, 2 h; Potency, µM, without a hit: max response, negative = inhibition, actives largely listed as inhibitors; actives 0.93% (n = 400,000); note: % is set by controls: 0 for no effect and ±100 for the full control effect
Target sequence (P11473 whole entry, looked up): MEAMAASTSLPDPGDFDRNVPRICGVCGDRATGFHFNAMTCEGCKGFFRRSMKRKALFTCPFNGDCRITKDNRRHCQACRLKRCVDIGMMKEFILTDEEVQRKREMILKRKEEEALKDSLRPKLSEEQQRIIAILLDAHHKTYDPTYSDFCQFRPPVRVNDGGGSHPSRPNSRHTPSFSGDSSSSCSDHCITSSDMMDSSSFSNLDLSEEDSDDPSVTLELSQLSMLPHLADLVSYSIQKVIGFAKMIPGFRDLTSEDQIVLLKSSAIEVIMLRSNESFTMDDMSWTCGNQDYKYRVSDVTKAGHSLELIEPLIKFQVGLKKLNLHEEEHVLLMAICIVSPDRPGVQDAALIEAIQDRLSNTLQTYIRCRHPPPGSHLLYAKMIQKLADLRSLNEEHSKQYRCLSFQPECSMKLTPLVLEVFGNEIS
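After 23 nl compound addition and a short centrifugation, plates sat for 2 hours at ambient temperature; polarization of fluorescence then indicated loss of VDR binding to peptide SRC2-3.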
TrxR1 inh: rat TrxR1 inhibition. recombinant rTrxR1, NADPH fluorescence consumption, selenite substrate. AID 588453. Potency, µM (top dose mostly 114 µM), without a hit: at the top dose activity change, negative = inhibition, usual class: inhibitors. actives 1% (n = 390,000). O89049; note: % is set by controls: 0 for no effect and ±100 for the full control effect; nearly all actives have a fitted effect of over 65% in size
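Rat TrxR1 (90 nM in the dispensed reagent) was pre-reduced with 400 uM NADPH for 5 min at room temperature, then incubated with compound for 15 min. After 400 uM selenite was added, NADPH fluorescence (Ex 340/Em 450 nm) was followed for 8 min.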
Vif-APOBEC3F blk: blocks the Vif interaction with APOBEC3F; HeLa A3F-eYFP + Vif (tagged APOBEC3F with the HIV-1 protein that degrades it), YFP fluorescence increase; actives 0.2% (n = 390,000); Potency, µM (highest dose often 46.1 µM), for inactives: at the highest dose activity, negative = active; AID 602313; note: % of control where 0% means no effect; nearly all actives have a fitted effect of over 65% in size
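Fluorescence increase (Ex 488/Em 500-530) after overnight compound treatment at 37 deg C flags inhibition of Vif-driven A3F-eYFP loss in stable HeLa A3F-eYFP/Vif cells seeded overnight beforehand.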
Vif-A3G inh: blocks the Vif interaction with human APOBEC3G. HeLa A3G-eYFP + Vif (tagged APOBEC3G with the HIV-1 protein that degrades it), YFP fluorescence, overnight. Potency, µM (highest dose often 46.1 µM), without a hit: top-dose activity, negative = active, hits mostly inhibitors. actives 0.076% (n = 410,000). Q9HC16; note: % is set by controls: 0 for no effect and ±100 for the full control effect; nearly all actives have a fitted effect of over 60% in size
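Read-out is eYFP fluorescence (Ex 488/Em 500-530) from Vif-expressing HeLa A3G-eYFP cells; more signal means A3G escaped Vif-mediated degradation. Cells plated overnight, compound pinned in, incubated overnight at 37 deg C.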
* = called active by the depositor; ? = inconclusive; . = not tested or not shown; [ ] = dose if it differs, or a comment. Compounds with a hit are over-represented: about 1.8% of the library has one in this group of screens. Calls come from the whole dose curve; as a rule, active = well fitted curve in the direction sought with a large enough effect; inconclusive = small, poorly fitted or top-dose-only effect, or another doubt; inactive = no such curve, though single readings can be large; an effect the other way counts as inactive or inconclusive. Potency is the fitted concentration of half-maximal effect.

SMILES	TrxR1 substrate	VDR inh	TrxR1 inh	Vif-APOBEC3F blk	Vif-A3G inh
Cc1ccc(C(=O)Nc2ccc(S(=O)(=O)O)c3cc(S(=O)(=O)O)cc(S(=O)(=O)O)c23)cc1NC(=O)c1cccc(NC(=O)Nc2cccc(C(=O)Nc3cc(C(=O)Nc4ccc(S(=O)(=O)O)c5cc(S(=O)(=O)O)cc(S(=O)(=O)O)c45)ccc3C)c2)c1	-3.2%[57.1 µM]	22.4µM*	?	.	6.7%
Cc1ccc(N2C(=O)C3C4C=CC(CNC(=S)N5CCN(c6ccccc6)CC5)(O4)C3C2=O)cc1 (centres undefined)	0.2%	-20.0%	20µM*	-9.1%	-0.9%
CCOC(=O)c1cc(-c2ccccc2)sc1NC(=S)Nc1cc(C)ccn1	-5.0%	14.2%	-2.3%	8.91µM*	1.1%
S=c1[nH]cnc2sc(Nc3ccccc3)nc12	-7.4%	70.8µM*	?	-10.5%	-7.6%
CCOC(=O)c1c(C)oc2c1c1c(c3ccccc32)OCN(CCCC(=O)O)C1	-1.2%	89.1µM*	3.55µM*	-3.9%	-10.8%
O=C1C(Cl)=C(N2CCOCC2)C(=O)N1c1cccc(Cl)c1	-12.4%	25.1µM*	?	2.3%	-1.2%
CCC[C@@H]1CC(C(=O)NC(C2O[C@H](SC)C(OP(=O)(O)O)[C@H](O)[C@H]2O)[C@H](C)Cl)N(C)C1 (some centres undefined)	.	0.7%	.	.	.
CCOC(=O)/C(=C/c1c(C)n(C)c2ccc([N+](=O)[O-])cc12)C(C)=O	-11.5%	?	44.7µM*	-1.7%	?
C[n+]1ccnc2cc(Cl)ccc21	-14.7%	.	?	.	?
Cc1ccc(NC(=S)NCC23C=CC(O2)C2C(=O)N(c4ccc(C)cc4)C(=O)C23)cc1 (centres undefined)	0.9%	?	10µM*	5.4%	-6.0%
O=C(Cc1cccs1)Nc1c(C(=O)Nc2ccc(F)cc2)oc2ccccc12	12.9%	8.5%	18.0%	-11.2%	2.3%
CC1(C)OC(=O)C(=Cc2ccc(-c3ccc(Cl)c(C(=O)O)c3)o2)C(=O)O1	-5.9%[57.1 µM]	?	?	0.8%	-1.3%
CSC1=NC(C)(C)C=C(/C=C/c2ccc(Cl)cc2)N1	-6.6%[57.1 µM]	31.6µM*	?	-0.7%	-19.6%
Oc1ccc2ccccc2c1SSc1c(O)ccc2ccccc12	-6.1%[57.1 µM]	10µM*	?	.	.
CN(CCCN(Cc1ccc(Cl)cc1)c1ccc(Br)cn1)C(=S)NCCCc1cnc[nH]1	-5.0%	-10.9%	1.3%	.	-9.9%
COc1ccc(-n2cnc(=S)[nH]c2=S)cc1	-1.0%	28.2µM*	-21.7%	?	1.3%
Cc1ccc(/C=C/C(=O)N2CC(=O)Nc3ccccc32)o1	-9.9%	-9.9%	79.4µM*	8.5%	-0.4%
CCOC(=O)c1ccc(CC(=O)c2ccc(O)cc2O)o1	13.2%[57.1 µM]	8.1%	-6.3%[57.1 µM]	3.9%	-3.3%
CCCCCCOC(=O)C1(O)CC2OC1(C)n1c3ccccc3c3c4c(c5c6ccccc6n2c5c31)C(=O)NC4 (centres undefined)	.	10.7%	.	.	.
Nc1ccc2c(c1)OC1(CCCC1)O2	3.3%	79.4µM*	-4.4%[57.1 µM]	0.1%	?
Cc1ccc(S(=O)(=O)N2CCN(S(=O)(=O)c3ccc4c(c3)OCCCO4)CC2)cc1	1.8%	1.2%	16.8%	.	5.0%
CC(=O)OC1CC[C@]2(C)C(CC(OC(C)=O)[C@@]3(C)C4=CC(=O)OC(c5ccoc5)[C@]4(C)CCC23)C1(C)C (some centres undefined)	.	25.1µM*	.	.	.
COc1ccc(N(Cc2cccs2)C(=O)COc2cc(C)c(Cl)c(C)c2)cc1	-10.4%	4.0%	11.3%	-5.6%	-3.0%
C=CCOc1cccc(/C=C\c2nc(O)c([N+](=O)[O-])c(=O)[nH]2)c1	-16.5%	14.1µM*	-15.9%	-9.0%	3.5%
CN1CCN(C(c2ccc(F)cc2)c2ccc3cccnc3c2O)CC1 (centres undefined)	0.5%	-17.0%	22.8%	-10.8%	0.0%
SMILES	TrxR1 substrate	VDR inh	TrxR1 inh	Vif-APOBEC3F blk	Vif-A3G inh
O=C(CSc1nc2ccccc2c(=O)[nH]1)N1CCOCC1	10.2%	22.1%	21.9%	-3.0%	0.2%
COc1ccc2c(c1)c1nnc(SC)nc1n2Cc1ccccc1	0.6%	3.8%	7.7%	.	.
Cc1[nH]c2ccccc2c1C(c1ccccn1)c1c(C)[nH]c2ccccc12	-2.4%	14.2%	39.8µM*	-3.5%	-10.2%
Cc1ccccc1Nc1nc(N)c(C(=O)c2ccccc2Cl)s1	-10.8%[57.1 µM]	-2.0%	-7.2%[57.1 µM]	.	.
COc1cccc(C(=O)Nc2cccc(C(=O)OCc3cc(=O)n4nc(C5CC5)sc4n3)c2)c1	-0.9%[57.1 µM]	-10.3%	11.9%[57.1 µM]	-23.7%	0.0%
O=C(CN1CCOCC1)NN=Cc1ccc([N+](=O)[O-])o1	.	.	.	.	-7.0%
Cc1ccccc1Nc1nnc(-c2ccc(C)c(S(=O)(=O)N3CCCCC3)c2)c2ccccc12	8.9%	-7.2%	24.2%	-0.5%	-5.9%
COc1ccc(N=Cc2ccccc2O)cc1	-1.8%	9.2%	8.3%	1.8%	0.7%
Cc1ccnc2ccc(I)cc12	6.0%	.	21.1%	.	-1.2%
C(=C\c1ccnc2ccccc12)/c1ccc2c(c1)OCO2	4.0%	.	-4.7%	.	-17.7%
COC(=O)Cn1c2ccc(F)cc2c2nc(C)sc21	4.3%	79.4µM*	14.0%	-7.7%	-8.0%
Cc1cc(C)c2oc(-c3cccc(NC(=O)COc4ccc(Cl)cc4C)c3C)nc2c1	4.0%	.	8.0%	.	-2.6%
O=C(/C=C/c1ccc(O)cc1)c1ccc(NC2=C(N3CCCCC3)C(=O)c3ccccc3C2=O)cc1	-10.5%	?	44.7µM*	-22.0%	-18.4%
O=C(C=Cc1cccs1)c1ccc(Cl)s1	-18.4%	39.8µM*	?	-6.2%	-18.9%
CN1C(=O)/C(=C/c2coc3ccc(O)cc3c2=O)SC1=S	4.5%	-8.8%	31.5%	-10.3%	1.0%
CC(C)c1[nH]nc2c1C(Cc1ccccc1)C(C#N)=C(N)O2 (centres undefined)	8.9%	-14.7%	17.8µM*	0.4%	-0.1%
CCOc1ccccc1NC(=O)CN1C(=O)CC(c2ccco2)Sc2ccccc21 (centres undefined)	-4.9%	-12.7%	-1.8%	-4.1%	-25.7%
COc1cc(NC(=O)Cn2c(=O)ccc3cc(S(=O)(=O)N4CCCC4)ccc32)cc(OC)c1	-1.7%[57.1 µM]	7.7%	16.7%[57.1 µM]	-4.6%	-5.1%
CN(C)C(=S)N=c1ssc(=S)n1Cc1cccnc1	-12.3%	50.1µM*	-20.1%	4.5%	-20.8%
Cc1ccc2c(c1)C(=O)C(=O)N2CCCOc1ccccc1C	-2.5%	39.8µM*	12.6%	-0.1%	-11.2%
Cc1cccc(CN2CCN(C(=O)CCl)CC2)c1	7.4%	-11.3%	11.2µM*	-1.0%	?
CCCCc1ccc(CC(=O)NO)cc1	-7.2%	.	-4.8%	.	4.1%
Cc1ccc2nc3c(nc2c1C)CCCC3	13.5%[57.1 µM]	-1.8%	8.0%[57.1 µM]	10.4%	-0.2%
CN(C)C(=O)/N=N/C(=O)N(C)C	-8.4%[57.1 µM]	6.31µM*	-3.5%[57.1 µM]	.	.
